In PubChem BioAssay (Tox21):
Inconclusive results are not listed. A call without a number means that no potency is given here. Unmarked numbers belong to inactive results. Active and inactive are the calls of the source. Calls come from the whole dose curve; as a rule, active = well fitted cell-killing curve with a large enough effect in the repeat runs; inconclusive = weak or mixed curves; inactive = flat fitted curve, though single readings scatter.

Assay: qHTS RealTime-Glo MT Cell Viability Assay in HepG2 cells - 32 hour (AID 1224877); note: nearly all actives have a fitted effect of over 55% in size
Settings: RealTime-Glo luminescence; series mostly up to 76.8 µM
Source text: U.S. Tox21 Program National Center for Advancing Translational Sciences [NCATS] NIH Chemical Genomics Center [NCGC] U.S. Environmental Protection Agency [EPA] National Institutes of Environmental Health Sciences [NIEHS] National Toxicology Program [NTP] U.S. Food and Drug Administration [FDA] Tox21 Assay Overview: Measure of cell viability is critical in the cell-base assay. Analysis of cell viability is necessary for the characterization of cell responses to cytotoxic drugs and environmental stress. A RealTime-Glo MT Cell Viability Assay to monitor cell viability in real time of continues cell culture during 40 hours of compound treatment was used to screen Tox21 10K library compounds in HepG2 cells. The RealTime-Glo MT Cell Viability Assay is a nonlytic, homogeneous, bioluminescent method to measure cell viability in real time using a simple, plate-based method. The assay involves adding NanoLuc luciferase and a cell-permeant prosubstrate to cells in culture. Viable cells reduce the proprietary prosubstrate to generate a substrate for NanoLuc luciferase. This substrate diffuses from cells into the surrounding culture medium, where it is rapidly used by the NanoLuc Enzyme to produce a luminescent signal. The signal correlates with the number of viable cells, making the assay well suited for cytotoxicity studies.
Tox21 Assay Protocol Summary: The mixture of HepG2 cell suspension and reagents were dispensed at 600cells/6 ul/well in 1536-well tissue culture treated black solid bottom plates using a Multidrop dispenser. After the assay plates were incubated at a 37 C/5% CO2 incubator for 5 hours, 23 nL of compounds dissolved in DMSO, positive and negative controls was transferred to the assay plate by a pintool work station. The plates were incubated at 37 C for 40 hours. The luminescence intensity were measured at 0h, 8h, 16h, 24h, 32h and 40h time points using ViewLux plate reader during compound treatment.
With `N[C@@H](C(=O)N[C@@H]1C(=O)N2C(C(=O)O)=C(Cl)CS[C@H]12)c1ccccc1` the activity change, negative = cytotoxic was 1.49% [at 6.97 µM].
In the case of `O=C(O)CCCl`, the Potency is reported as “inactive”.
For `O=[N+]([O-])c1ccc(F)cc1F`, the Potency was “inactive”.
For `C=C(C)CS(=O)(=O)O`, the Potency was “inactive”.
With `CS(=O)(=O)O` the Potency was “inactive”.
For `CC(C)(C)NCCNC(C)(C)C`, the Potency was “inactive”.
In the case of `CCC(C)C1CCCCC1=O` (stereo not given), the Potency is reported as “inactive”.
For `CCCCCCCCCCCC`, the Potency was “inactive”.
In the case of `c1cnc(N2CCN(Cc3ccc4c(c3)OCO4)CC2)nc1`, the Potency is reported as “inactive”.
With `CC[N+](C)(C)c1cccc(O)c1` the Potency was “inactive”.
For `O=c1cc(-c2ccccc2)oc2ccccc12`, the Potency was “inactive”.
With `CN1N=C(C(N)=O)CCC1=O` the Potency was “inactive”.
In the case of `N=C(N)c1ccc2cc(OC(=O)c3ccc(N=C(N)N)cc3)ccc2c1`, the Potency is reported as “inactive”.
With `Nc1cc(=O)[nH]c(N)n1` the Potency was “inactive”.
With `C1OCOCO1` the Potency was “inactive”.
With `CCC(=O)OC(C)c1ccccc1` (stereo not given) the Potency was “inactive”.
In the case of `O=C(CCCN1CCN(c2ccccn2)CC1)c1ccc(F)cc1`, the Potency is reported as “inactive”.
In the case of `NS(=O)(=O)c1cc(C(=O)O)cc(N2CCCC2)c1Oc1ccccc1`, the Potency is reported as “inactive”.
In the case of `O=C(O)Cc1ccc(CCNS(=O)(=O)c2ccc(Cl)cc2)cc1`, the Potency is reported as “inactive”.
For `CC1(C)C(O)C(C)(C)C1O` (stereo not given), the Potency was “inactive”.
For `CN1C(=O)N(C)C(O)C1O` (stereo not given), the Potency was “inactive”.
In the case of `CN(C)CCCNCCCN(C)C`, the Potency is reported as “inactive”.
For `CC1=CC(C)C(C=O)CC1` (stereo not given), the Potency was “inactive”.
For `CC(C(=O)O)c1ccc(CC2CCCC2=O)cc1` (stereo not given), the Potency was “inactive”.
With `NS(=O)(=O)c1ccc(C(=O)O)cc1` the Potency was “inactive”.
With `Cc1nc2c([nH]1)c(=O)n(C)c(=O)n2Cc1ccco1` the Potency was “inactive”.
With `CCCCNC(=O)NCCCC` the Potency was “inactive”.
For `COc1ccc2c(c1)c(CC(=O)OCC(=O)O)c(C)n2C(=O)c1ccc(Cl)cc1`, the Potency was “inactive”.
`C[C@](N)(Cc1ccc(O)cc1)C(=O)O` gave an activity change, negative = cytotoxic of 3.47% [at 6.97 µM].
In the case of `O=C1CCCN1C1CCCCC1`, the Potency is reported as “inactive”.
For `Cc1cc2c(cc1S(N)(=O)=O)S(=O)(=O)CCC2`, the Potency was “inactive”.
With `CC(NC(CCc1ccccc1)C(=O)O)C(=O)N1C(=O)N(C)CC1C(=O)O` (stereo not given) the Potency was “inactive”.
For `CC(C)(O)C(=O)c1ccccc1`, the Potency was “inactive”.
In the case of `COC(=O)c1ccc(C)cc1C1=NC(C)(C(C)C)C(=O)N1` (stereo not given), the Potency is reported as “inactive”.
In the case of `CC(=O)OCC(=O)[C@@]1(O)CC[C@H]2[C@@H]3CCC4=CC(=O)CC[C@]4(C)[C@H]3C(=O)C[C@@]21C`, the Potency is reported as “inactive”.
For `COc1nc(N)nc2c1ncn2[C@@H]1O[C@H](CO)[C@@H](O)[C@@H]1O`, the Potency was “inactive”.
For `N=C(N)c1ccc(OCCCOc2ccc(C(=N)N)cc2)cc1`, the Potency was “inactive”.
For `NCCCNCCSP(=O)(O)O`, the activity change, negative = cytotoxic was 1.78% [at 6.97 µM].
In the case of `CC(=O)CC(C)(C)C1CCCCC1`, the Potency is reported as “inactive”.
Work on `N[C@H](C(=O)O)c1ccc(O)cc1` yielded an activity change, negative = cytotoxic of 3.27% [at 15.8 µM].
